SMILES strings stand for the structures. Inconclusive results are not listed. Active and inactive are the calls of the source. How the source made its calls, unless noted: active means hit-call score of the fitted dose curve at least 0.9, where 1 is the maximum; inconclusive means response in the unintended direction; inactive means score below 0.9.

Assay [1] concerns the target mouse Estrogen Receptor alpha (Era), Esr1 (gene 13982) (UniProt P19785). In words: NVS_NR_mERa: NovaScreen (NVS) Nuclear Receptor Binding Assay for mouse Estrogen Receptor alpha (Era) (AID 2283378).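 Further: hit means loss of bound radioligand signal relative to DMSO.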 The procedure, abridged:
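Cell-free radioligand binding with extracted mouse Era protein; competitive displacement of radiolabelled ligand, read by filter-based scintillation counting 18 hours after dosing. Loss of signal versus DMSO baseline taken as binding; single screening concentration 25 uM, actives followed in concentration series.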

Assay [2] addresses Estrogen receptor beta (Homo sapiens) (UniProt Q92731). Put plainly: OT_ER_ERbERb_1440: Odyssey Thera (OT) 24-hour HEK293T Protein-Complementation Assay for Estrogen Receptor-beta/-beta Homodimer (AID 2283380).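 Further: fluorescence gain from ER beta LBD homodimer complementation read by laser scanning cytometry; scored as signal increase over DMSO baseline for both agonists and antagonists.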 In outline:
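Fluorescence increase, nuclear for agonists or whole-cell for antagonists, relative to DMSO vehicle, quantified by laser scanning cytometer after fixation and Draq5 staining. Readout from 24 h treatment of HEK293T cells carrying complementation-paired ER beta LBD (aa 310-547).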

Assay [3] deals with Estrogen receptor (Homo sapiens) (UniProt P03372). In words: OT_ERa_GFPERaERE_0480: Odyssey Thera (OT) 8-hour HeLa Transcription Induction Assay for Estrogen Receptor (AID 2283381; active means hit-call score of the fitted dose curve at least 0.9, where 1 is the maximum; inactive means score below 0.9). In outline:
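An 8 h HeLa transcription-induction format with a GFP reporter under ERE control, read by fluorescence microscopy; single endpoint fitted positively with DMSO as baseline.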

Assay [4] shares this target. Put plainly: OT_ERa_GFPERaERE_0120: Odyssey Thera (OT) 2-hour HeLa Transcription Induction Assay for Estrogen Receptor (AID 2283382). In outline: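 Two-hour compound treatment of HeLa cells preceded microscopy imaging of an inducible fluorescent reporter. Image-based quantification gave one endpoint, analysed for signal increase relative to DMSO controls.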
The target of assay [5] is Peroxisome proliferator-activated receptor gamma (Homo sapiens) (UniProt P37231). Put plainly: OT_PPARg_PPARgSRC1_0480: Odyssey Thera (OT) 8-hour Protein-Complementation Assay for Peroxisome Proliferator-activated Receptor Gamma / SRC-1 Co-activator (AID 2283387). In outline: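 Split-YFP (IFP1/IFP2) PPARg/SRC-1 reporter, HEK293T, 37 °C, 5% CO2; 8 h compound; formaldehyde fix + Draq5; high-content imaging, N/C ratio, ≥350 cells/image, positive direction vs DMSO.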

Assay [6] in a line: CEETOX_H295R_11DCORT: CeeTox H295R High-throughput Steroidogenesis Assay for 11-Deoxycortisol (11DCORT) (AID 2283432; active means hit-call score of the fitted dose curve at least 0.9, where 1 is the maximum; inactive means score below 0.9;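 on AC50: 11-deoxycortisol secreted into the medium measured by LC-MS/MS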). The following applies: actives raise or lower the signal. In outline:
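Steroidogenesis in human H295R cells: 48 h chemical exposure after forskolin priming, 11-deoxycortisol measured by LC-MS/MS.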

The nature of assay [7]: CEETOX_H295R_OHPREG: CeeTox H295R High-throughput Steroidogenesis Assay for OH-Pregnenolone (OHPREG) (AID 2283434; active means hit-call score of the fitted dose curve at least 0.9, where 1 is the maximum; inactive means score below 0.9). The note with it: actives raise or lower the signal. In outline:
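Secreted 17alpha-hydroxypregnenolone measured by HPLC-MS/MS after liquid-liquid extraction. Human adrenal H295R cells received 48 h forskolin (10 uM) stimulation before 48 h chemical exposure at 0.1% final DMSO; MTT viability in same wells; bidirectional fit against DMSO.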

The nature of assay [8]: CEETOX_H295R_OHPROG: CeeTox H295R High-throughput Steroidogenesis Assay for OH-Progesterone (OHPROG) (AID 2283435; active means hit-call score of the fitted dose curve at least 0.9, where 1 is the maximum; inactive means score below 0.9;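 on AC50: 17alpha-hydroxyprogesterone secreted into medium measured by HPLC-MS/MS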). The note with it: actives raise or lower the signal. The procedure, abridged:
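Human adrenocortical H295R cells, passage 10 or lower, were treated with chemical for 48 h after forskolin priming, and hormone output in the medium was quantified by LC-MS/MS.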

A short description of assay [9]: CEETOX_H295R_CORTIC: CeeTox H295R High-throughput Steroidogenesis Assay for Corticosterone (CORTIC) (AID 2283437; active means hit-call score of the fitted dose curve at least 0.9, where 1 is the maximum; inactive means score below 0.9). The note with it: actives raise or lower the signal. In outline: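 Medium corticosterone was quantified by tandem mass spectrometry following 48 hours of chemical exposure (0.1% DMSO) in human H295R cells previously stimulated 48 hours with 10 uM forskolin. Viability checked by MTT; chemicals diluted and retested when viability fell below 70%.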

Assay [10] can be described thus: CEETOX_H295R_ESTRADIOL: CeeTox H295R High-throughput Steroidogenesis Assay for Estradiol (AID 2283440; active means hit-call score of the fitted dose curve at least 0.9, where 1 is the maximum; inactive means score below 0.9;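 further: estradiol secreted into medium quantified by LC-MS/MS after dansyl derivatisation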). The following applies: actives raise or lower the signal. The procedure, abridged: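 H295R adrenocortical cells were prestimulated with 10 uM forskolin for 48 h, then exposed to test chemical in 0.1% DMSO for 48 h. Medium estradiol was extracted with MTBE, dansyl-derivatized and quantified by HPLC-MS/MS; bidirectional fit versus DMSO.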

Assay [11] in a line: CEETOX_H295R_ESTRONE: CeeTox H295R High-throughput Steroidogenesis Assay for Estrone (AID 2283441; active means hit-call score of the fitted dose curve at least 0.9, where 1 is the maximum; inactive means score below 0.9;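 further: estrone secreted into medium measured by LC-MS/MS after dansyl derivatization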). The note with it: actives raise or lower the signal. The procedure, abridged:
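Forskolin-stimulated H295R cells are treated 48 h with chemical, and estrone in the medium is measured by LC-MS/MS. Activity is fitted in both directions relative to DMSO controls, with chemicals diluted until MTT viability reaches at least 70%.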

Assay [12] is described as follows: CEETOX_H295R_PROG: CeeTox H295R High-throughput Steroidogenesis Assay for Progesterone (PROG) (AID 2283442; active means hit-call score of the fitted dose curve at least 0.9, where 1 is the maximum; inactive means score below 0.9;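 on AC50: human H295R adrenal cells primed with 10 µM forskolin before dosing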). The note with it: actives raise or lower the signal. The procedure, abridged: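 H295R human adrenal cells were prestimulated with 10 uM forskolin for 48 h, then exposed to test chemical (0.1% DMSO final) for 48 h. Medium progesterone was MTBE-extracted and quantified by HPLC-MS/MS, with bidirectional fitting against DMSO.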

Assay [13] deals with Agonist Androgen Response Element (ARE), AR (gene 367) (UniProt P10275). In words: OT_AR_ARELUC_AG_1440: Odyssey Thera (OT) 24-hour CHO-K1 Luciferase Assay for Agonist Androgen Response Element (ARE) (AID 2283379). The procedure, abridged: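 Readout: luciferase bioluminescence from CHO-K1 ARE-luc cells, measured 24 h post-dosing; agonism = increased mean luminescence vs DMSO controls, fitted in positive direction.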

For assay [14], the target named is Bile acid receptor (Homo sapiens) (UniProt Q96RI1). Put plainly: OT_FXR_FXRSRC1_0480: Odyssey Thera (OT) 8-hour HEK293T Protein-Complementation Assay for Farnesoid X receptor/SRC-1 Co-activator (AID 2283383). In outline:
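Readings were taken 8 h after dosing HEK293T cells in a split-reporter complementation format pairing FXR with SRC-1. Increased fluorescence relative to DMSO-treated wells defined activity.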

Assay [15] has as its target Retinoic acid receptor RXR-alpha (Homo sapiens) (UniProt P19793). Put plainly: OT_NURR1_NURR1RXRa_0480: Odyssey Thera (OT) 8-hour HEK293T Protein Complementation Assay for Nurr1/retinoid X receptor (RXR) (AID 2283385). In outline:
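Gain in fluorescent complementation signal over DMSO, measured 8 hours after chemical dosing of human kidney HEK293T cells, indicated enhanced Nurr1–RXRα association.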

The target is the same in assay [16]. In words: OT_NURR1_NURR1RXRa_1440: Odyssey Thera (OT) 24-hour HEK293T Protein Complementation Assay for Nurr1/retinoid X receptor (RXR) (AID 2283386). The procedure, abridged:
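Cell-based binding reporter: HEK293T cells, 24 h exposure, fluorescence-detected fragment complementation, DMSO as baseline.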

Assay [17] deals with Peroxisome proliferator-activated receptor gamma (Homo sapiens) (UniProt P37231). Put plainly: OT_PPARg_PPARgSRC1_1440: Odyssey Thera (OT) 24-hour Protein-Complementation Assay for Peroxisome Proliferator-activated Receptor Gamma/ SRC-1 Co-activator (AID 2283388). The procedure, abridged: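 HEK293T cells transiently transfected with PPARg and SRC-1 fused via (Gly4Ser)2 linker to split Venus YFP fragments (IFP1/IFP2) were dosed 24 h; fixed, Draq5-stained, imaged at 488/635 nm; nuclear/cytoplasmic fluorescence ratio scored versus DMSO baseline, gain-of-signal.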

For assay [18], the target named is Bile acid receptor (Homo sapiens) (UniProt Q96RI1). Put plainly: OT_FXR_FXRSRC1_1440: Odyssey Thera (OT) 24-hour HEK293T Protein-Complementation Assay for Farnesoid X receptor/SRC-1 Co-activator (AID 2283384). In outline:
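Single endpoint, analysed for increased fluorescence against DMSO controls. HEK293T cells carrying FXR and SRC-1 linked to complementary reporter halves were exposed to chemicals for 24 h before reading.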

A short description of assay [19]: CEETOX_H295R_ANDR: CeeTox H295R High-throughput Steroidogenesis Assay for Androstenedione (ANDR) (AID 2283436; active means hit-call score of the fitted dose curve at least 0.9, where 1 is the maximum; inactive means score below 0.9). The following applies: actives raise or lower the signal. In outline: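 Medium from 48 h chemical-treated H295R adrenal cells was extracted with MTBE and androstenedione measured by LC-MS/MS. Activity was fit in both directions relative to DMSO. Cytotoxic concentrations were re-tested after dilution until MTT viability reached ≥70%.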

The target in assay [20] is human Norepinephrine Transporter (NET), SLC6A2 (gene 6530) (UniProt P23975). In words: NVS_TR_hNET: NovaScreen (NVS) Transporter Assay for human Norepinephrine Transporter (NET) (AID 2283377).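 Further: cell-free membrane protein extracted from CHO cells expressing human NET.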 In outline: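 Single-concentration duplicate screen at 25 uM, then concentration-response for actives; displacement of specific radioligand from human NET in CHO membrane extracts, filter-based scintillation detection at 1 h relative to DMSO.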
Sequence of human Norepinephrine Transporter (NET), SLC6A2 (gene 6530) (P23975 whole entry, looked up): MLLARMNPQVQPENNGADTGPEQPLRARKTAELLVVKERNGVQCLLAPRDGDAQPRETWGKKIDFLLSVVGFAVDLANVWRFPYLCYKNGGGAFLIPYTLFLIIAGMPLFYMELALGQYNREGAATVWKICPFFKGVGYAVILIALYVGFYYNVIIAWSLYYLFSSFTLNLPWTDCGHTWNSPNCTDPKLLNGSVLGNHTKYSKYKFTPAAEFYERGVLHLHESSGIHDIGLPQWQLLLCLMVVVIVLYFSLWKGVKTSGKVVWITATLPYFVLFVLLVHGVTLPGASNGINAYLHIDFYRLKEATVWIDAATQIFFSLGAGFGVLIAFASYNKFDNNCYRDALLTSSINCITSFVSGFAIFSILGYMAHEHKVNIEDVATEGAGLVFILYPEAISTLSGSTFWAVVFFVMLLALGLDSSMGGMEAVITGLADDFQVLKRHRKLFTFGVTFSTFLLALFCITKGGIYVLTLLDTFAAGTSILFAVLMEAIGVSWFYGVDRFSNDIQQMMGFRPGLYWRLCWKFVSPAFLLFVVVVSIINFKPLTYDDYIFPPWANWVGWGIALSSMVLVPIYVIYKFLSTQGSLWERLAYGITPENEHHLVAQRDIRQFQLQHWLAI

Sequence of Peroxisome proliferator-activated receptor gamma (Homo sapiens) (P37231 whole entry, looked up, the tested form may be a part): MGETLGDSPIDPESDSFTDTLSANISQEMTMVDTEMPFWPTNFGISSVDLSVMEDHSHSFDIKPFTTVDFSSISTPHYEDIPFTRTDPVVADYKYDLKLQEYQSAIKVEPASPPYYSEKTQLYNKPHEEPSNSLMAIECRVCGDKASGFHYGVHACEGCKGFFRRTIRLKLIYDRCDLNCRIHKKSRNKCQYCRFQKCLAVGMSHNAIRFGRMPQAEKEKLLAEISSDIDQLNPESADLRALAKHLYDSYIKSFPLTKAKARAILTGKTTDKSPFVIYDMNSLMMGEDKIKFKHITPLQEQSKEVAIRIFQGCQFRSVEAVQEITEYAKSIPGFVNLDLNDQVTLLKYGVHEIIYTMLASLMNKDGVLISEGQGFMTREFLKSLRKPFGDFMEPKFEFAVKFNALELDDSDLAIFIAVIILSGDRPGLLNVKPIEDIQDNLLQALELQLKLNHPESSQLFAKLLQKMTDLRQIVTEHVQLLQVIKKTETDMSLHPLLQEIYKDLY
Sequence of Estrogen receptor (Homo sapiens) (P03372 whole entry, looked up): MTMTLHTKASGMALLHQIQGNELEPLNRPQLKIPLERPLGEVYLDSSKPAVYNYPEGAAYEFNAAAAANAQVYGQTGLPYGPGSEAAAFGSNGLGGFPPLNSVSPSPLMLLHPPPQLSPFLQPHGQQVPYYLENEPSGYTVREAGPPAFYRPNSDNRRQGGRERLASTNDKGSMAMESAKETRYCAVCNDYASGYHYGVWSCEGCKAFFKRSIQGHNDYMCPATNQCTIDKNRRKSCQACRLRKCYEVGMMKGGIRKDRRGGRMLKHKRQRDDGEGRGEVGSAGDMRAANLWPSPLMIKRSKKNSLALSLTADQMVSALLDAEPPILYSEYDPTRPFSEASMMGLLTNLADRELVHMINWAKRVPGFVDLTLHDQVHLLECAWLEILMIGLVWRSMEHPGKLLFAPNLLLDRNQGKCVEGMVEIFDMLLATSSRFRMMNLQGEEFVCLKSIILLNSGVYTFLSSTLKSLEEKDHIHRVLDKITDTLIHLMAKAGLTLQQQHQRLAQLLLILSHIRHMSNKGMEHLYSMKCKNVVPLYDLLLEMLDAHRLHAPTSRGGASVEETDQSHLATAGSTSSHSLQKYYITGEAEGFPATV
Sequence of Retinoic acid receptor RXR-alpha (Homo sapiens) (P19793 whole entry, looked up): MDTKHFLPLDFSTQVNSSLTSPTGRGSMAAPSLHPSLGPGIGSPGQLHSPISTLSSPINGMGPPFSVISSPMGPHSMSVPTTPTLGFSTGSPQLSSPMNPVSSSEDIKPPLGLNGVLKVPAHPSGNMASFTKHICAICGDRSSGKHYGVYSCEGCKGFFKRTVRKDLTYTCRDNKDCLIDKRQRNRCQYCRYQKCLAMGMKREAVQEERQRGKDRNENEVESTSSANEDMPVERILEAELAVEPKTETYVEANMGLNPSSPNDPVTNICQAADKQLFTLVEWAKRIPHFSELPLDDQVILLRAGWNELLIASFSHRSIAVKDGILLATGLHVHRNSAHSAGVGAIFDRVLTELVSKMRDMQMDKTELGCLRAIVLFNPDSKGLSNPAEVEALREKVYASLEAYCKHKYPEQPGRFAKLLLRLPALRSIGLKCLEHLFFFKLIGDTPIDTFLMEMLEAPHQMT
Sequence of Bile acid receptor (Homo sapiens) (Q96RI1 whole entry, looked up): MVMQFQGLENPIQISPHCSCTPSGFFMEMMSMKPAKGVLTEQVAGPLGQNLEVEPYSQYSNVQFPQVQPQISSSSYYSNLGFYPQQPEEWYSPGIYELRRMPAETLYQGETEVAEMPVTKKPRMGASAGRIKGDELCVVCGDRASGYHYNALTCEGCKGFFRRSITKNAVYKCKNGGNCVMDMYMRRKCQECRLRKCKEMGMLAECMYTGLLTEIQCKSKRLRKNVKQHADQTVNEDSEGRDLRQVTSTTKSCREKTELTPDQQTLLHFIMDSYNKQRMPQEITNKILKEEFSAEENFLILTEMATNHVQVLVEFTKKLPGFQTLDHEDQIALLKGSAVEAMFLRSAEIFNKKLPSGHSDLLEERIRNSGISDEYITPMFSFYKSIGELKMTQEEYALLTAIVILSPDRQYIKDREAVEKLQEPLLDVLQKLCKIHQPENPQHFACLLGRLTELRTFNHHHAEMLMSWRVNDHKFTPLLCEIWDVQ
Sequence of Estrogen receptor beta (Homo sapiens) (Q92731 whole entry, looked up, the tested form may be a part): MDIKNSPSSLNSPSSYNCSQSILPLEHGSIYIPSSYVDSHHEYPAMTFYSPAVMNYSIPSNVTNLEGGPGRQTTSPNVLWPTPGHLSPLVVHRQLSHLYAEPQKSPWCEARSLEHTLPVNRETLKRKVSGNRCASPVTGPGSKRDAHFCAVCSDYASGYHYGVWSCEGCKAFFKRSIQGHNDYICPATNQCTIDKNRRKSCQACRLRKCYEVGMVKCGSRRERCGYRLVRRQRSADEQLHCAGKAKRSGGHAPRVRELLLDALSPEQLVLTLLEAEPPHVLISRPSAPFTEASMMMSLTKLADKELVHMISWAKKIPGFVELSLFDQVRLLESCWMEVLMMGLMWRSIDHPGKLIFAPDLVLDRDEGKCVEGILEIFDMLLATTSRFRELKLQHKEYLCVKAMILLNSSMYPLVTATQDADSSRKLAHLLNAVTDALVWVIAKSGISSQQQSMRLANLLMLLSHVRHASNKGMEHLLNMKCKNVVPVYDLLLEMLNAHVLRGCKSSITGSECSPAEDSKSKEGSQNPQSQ
Sequence of mouse Estrogen Receptor alpha (Era), Esr1 (gene 13982) (P19785 whole entry, looked up): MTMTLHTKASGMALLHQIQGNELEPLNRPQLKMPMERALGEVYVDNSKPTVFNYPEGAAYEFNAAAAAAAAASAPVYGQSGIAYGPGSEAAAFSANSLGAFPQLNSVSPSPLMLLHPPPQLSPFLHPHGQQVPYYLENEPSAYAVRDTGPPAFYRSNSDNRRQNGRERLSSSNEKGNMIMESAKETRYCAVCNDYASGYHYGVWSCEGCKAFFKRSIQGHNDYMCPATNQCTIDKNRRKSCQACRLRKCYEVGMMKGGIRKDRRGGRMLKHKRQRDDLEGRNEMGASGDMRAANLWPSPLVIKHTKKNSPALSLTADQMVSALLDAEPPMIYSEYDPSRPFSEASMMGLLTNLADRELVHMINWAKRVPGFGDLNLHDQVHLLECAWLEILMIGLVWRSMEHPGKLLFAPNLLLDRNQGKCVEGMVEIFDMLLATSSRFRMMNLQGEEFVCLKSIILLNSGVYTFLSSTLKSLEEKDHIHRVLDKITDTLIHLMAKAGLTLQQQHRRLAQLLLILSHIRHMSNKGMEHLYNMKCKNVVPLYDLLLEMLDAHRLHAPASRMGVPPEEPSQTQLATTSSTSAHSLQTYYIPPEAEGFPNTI
Sequence of Agonist Androgen Response Element (ARE), AR (gene 367) (P10275 whole entry, looked up): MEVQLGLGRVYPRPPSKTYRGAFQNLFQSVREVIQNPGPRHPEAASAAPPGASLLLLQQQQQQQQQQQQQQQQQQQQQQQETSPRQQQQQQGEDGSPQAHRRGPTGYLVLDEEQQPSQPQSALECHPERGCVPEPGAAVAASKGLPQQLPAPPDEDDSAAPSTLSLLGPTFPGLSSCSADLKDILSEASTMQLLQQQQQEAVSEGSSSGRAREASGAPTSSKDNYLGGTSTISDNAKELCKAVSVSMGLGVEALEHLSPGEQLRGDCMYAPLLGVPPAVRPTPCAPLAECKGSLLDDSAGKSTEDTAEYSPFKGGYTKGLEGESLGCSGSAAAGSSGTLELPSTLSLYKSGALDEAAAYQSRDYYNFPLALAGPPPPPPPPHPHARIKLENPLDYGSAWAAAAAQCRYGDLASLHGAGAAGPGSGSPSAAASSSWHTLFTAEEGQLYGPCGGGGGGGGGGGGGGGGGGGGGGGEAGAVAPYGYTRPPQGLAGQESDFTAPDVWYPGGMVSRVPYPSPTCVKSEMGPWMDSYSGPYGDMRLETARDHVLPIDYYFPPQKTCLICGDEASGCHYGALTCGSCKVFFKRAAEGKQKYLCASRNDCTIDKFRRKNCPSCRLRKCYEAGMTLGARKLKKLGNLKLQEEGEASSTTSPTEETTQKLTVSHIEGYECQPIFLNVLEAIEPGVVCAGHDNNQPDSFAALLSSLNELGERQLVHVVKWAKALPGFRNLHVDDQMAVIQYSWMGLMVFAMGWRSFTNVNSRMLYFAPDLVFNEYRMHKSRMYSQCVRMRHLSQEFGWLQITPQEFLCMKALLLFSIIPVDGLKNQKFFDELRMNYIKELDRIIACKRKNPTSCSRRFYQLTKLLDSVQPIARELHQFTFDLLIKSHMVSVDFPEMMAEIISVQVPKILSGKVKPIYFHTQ

As to `COc1ccc(-c2coc3cc(O)cc(O)c3c2=O)cc1`, the result in assay [1], in assay [5], in [9], in assay [10] and in assay [11] was inactive. The AC50 in assay [2] was 2.61 µM (active); in assay [3] it was 8.5 µM (active); in assay [4], 12.4 µM (active); in assay [6] it was 6.15 µM (active); in assay [7], 7.39 µM (active); in [8], 7.4 µM (active). In addition, in assay [12], the concentration at half-maximal activity (AC50) is 1.81 µM (active).
Take `CCCCCCCCCCCCCC(=O)OC(C)C`: the AC50 in [13] is 3.48 µM (active). For the same compound, the result in [2], in assay [3], in [4], in assay [14], in assay [15] and in [16] was inactive. Moreover, the outcome in [5] and in [17] was inactive.
Take `COc1ccc(C(=O)c2ccccc2)c(O)c1`: the compound was called inactive in assay [13], in assay [3], in assay [4], in assay [14], in assay [18] and in assay [15]. Further, the result in assay [5], in assay [17], in assay [6], in assay [7], in assay [8] and in [10] was inactive. Moreover, the compound was called inactive in [11] and in [12]. In addition, the figures for the AC50 in assay [2], in assay [19] and in [9] were 57.8 µM (active), 25 µM (active) and 11.1 µM (active), respectively.
With `c1ccc(Nc2cccc3ccccc23)cc1`, the result in assay [1], in assay [3], in assay [4], in assay [5] and in assay [17] was inactive. For the same compound, the half-maximal activity concentration (AC50) in [2] was 37.3 µM (active); in assay [15], 77.5 µM (active).
On to `Cc1ccc([N+](=O)[O-])cc1N`, for which the compound was called inactive in assay [20], in assay [2], in [3], in assay [4], in [14] and in [18]. In addition, the call in assay [15], in [5], in [17] and in [7] was inactive. The AC50 in [8] is 18.8 µM (active); in [12], 30.2 µM (active).
Take `COC(=O)C=Cc1ccccc1`: the outcome in assay [20] was inactive.
Regarding `CCCCCCCCCCCCCCCCCCOS(=O)(=O)O`, the result in [1], in [3], in assay [4], in [14], in assay [18] and in assay [5] was inactive. In addition, the call in [17] was inactive. Further, the AC50 in [2] was 12.6 µM (active).
Regarding `CCCC(CC)c1ccccc1` (stereo not given), the compound was classed as inactive in assay [2], in assay [3], in assay [4], in assay [15], in assay [5] and in assay [17].
As to `Nc1ccc(C(=O)O)cc1`, the outcome in assay [2], in assay [3], in assay [4], in [14], in [18] and in [15] was inactive. Further, the compound was classed as inactive in [5] and in assay [17].
In the case of `CCCCCCCCCCCC(=O)N(C)CC(=O)O`, the call in [2], in [3], in [4], in assay [15], in [5] and in [17] was inactive.
In the case of `NC(=O)Nc1ccccc1`, the compound was classed as inactive in assay [2], in assay [3], in [4] and in [15].

For the origin of these results see PubChem BioAssay (EPA / NIEHS).
